Sampled rows, rich in hits. Any-hit rate of the full collection: about 21%.
Pf growth 48h: Primary qHTS for delayed death inhibitors of the malarial parasite plastid, 48 hour incubation | P. falciparum luciferase growth in erythrocytes, 48 h | Potency, µM (highest dose often 28.7 µM), without a hit: at the highest dose activity change, negative = inhibition, usual class: inhibitors | hit rate 5.9% among 310,000 | AID 504832, 2011; also: potency is read from the fitted curve at half-maximal effect; % is scaled to controls: 0 for no effect and ±100 for the full control effect
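Luminescence readout; reporter = integrated firefly luciferase in P. falciparum. RBC culture at 2% hematocrit, 0.1% parasitemia final, 37 C/5% CO2; decreased signal taken as growth inhibition.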
Cycloheximide cs: Cycloheximide Counterscreen for Small Molecule Inhibitors of Shiga Toxin; cell reporter, cycloheximide protein synthesis inhibition counterscreen; max response, %; hit rate 12% among 300,000; AID 2314, 2010; in the data active = max response mostly above about 13%, no sharp cut-off; inactive = mostly below about 14%; also: read at 38.3 µM for the half of the compounds with a filed dose; 0% is about no effect
NS1 inh: qHTS Assay for Inhibitors of Influenza NS1 Protein Function; Potency, µM (doses to about 46.1 µM), for inactives: at the highest dose activity, positive = more growth; hit rate 0.4% among 270,000; AID 2326, 2010; calls by dose curve; also: potency is read from the fitted curve at half-maximal effect; actives are rising curves; nearly all actives have a fitted effect of over 50% in size
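Growth recovery, yeast-based: influenza A NS1 expressed in S. cerevisiae causes slow growth, and suppressors are detected by OD600. The parent strain without NS1 is used as positive control.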
Shiga toxin inh: A qHTS for Small Molecule Inhibitors of Shiga Toxin; Vero cells, Shiga toxin protein synthesis inhibition reporter; hit rate 9.2% among 290,000; AID 2315, 2010; inhibition, % at 38.7 µM; in the data active = inhibition mostly above about 28%, no sharp cut-off; inactive = mostly below about 43%; also: 0% is about no effect
Pf growth 96h: Primary qHTS for delayed death inhibitors of the malarial parasite plastid, 96 hour incubation. P. falciparum luciferase reporter growth, 96 h. Potency, µM (top dose mostly 28.7 µM), for inactives: top-dose activity change, negative = inhibition, hits mostly inhibitors. hit rate 6.9% among 320,000. AID 504834, 2011; also: potency is read from the fitted curve at half-maximal effect; % is scaled to controls: 0 for no effect and ±100 for the full control effect
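Readout is luminescence from an integrated firefly luciferase in P. falciparum. Red cells, 2% hematocrit and 0.05% parasitemia final, were cultured with compound through two parasite generations (96 hours) at 37 C, 5% CO2.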
* marks the source's active call; other numbers are inactive results; u = inconclusive; x = not tested or not shown; [ ] = another dose, or the depositor's remark. Unless noted, calls follow the shape of the dose curve; as a rule, active = well fitted inhibition curve with a large enough effect; inconclusive = small, poorly fitted or top-dose-only effect, or another doubt; inactive = no such curve, though single readings can be large or run the other way.

SMILES | Pf growth 48h | Cycloheximide cs | NS1 inh | Shiga toxin inh | Pf growth 96h
COc1ccc(-n2nnnc2SCC#CCO)cc1 | -6% | -1 | -12% | -20 | 0.47µM*
COC(=O)C1=C(C)NC(C)=C(C(=O)OCC2CCCO2)C1c1ccc(Cl)c([N+](=O)[O-])c1 (stereo not drawn) | u | 5 | -58% | -9 | u
COc1ccccc1N1CCN(C2CCCN(C(=O)CCc3ccccn3)C2)CC1 (stereo not drawn) | -10% | 5 | 11% | -12 | -22%
Cc1coc2cc3oc(=O)c(CC(=O)N[C@@H](CC(C)C)C(=O)O)c(C)c3cc12 | 36% | -4 | 4% | -3 | 18%
COc1ccc(C(=O)CSc2nnc(-c3ccco3)c(-c3ccco3)n2)cc1 | -3% | 10 | 6% | 20 | 1.5µM*
Nc1cc(-c2nc3ncccc3o2)ccc1Cl | 106% | 59* | 2% | 60* | -6%
Cc1ccc(C)c(S(=O)(=O)N2CCN(C(=O)c3ccccc3Cc3ccccc3)CC2)c1 | 12µM* | x | x | x | u
CCOCCCNC(=S)N1CCC(NC(=O)C23CC4CC(CC(C4)C2)C3)CC1 | -15% | -3 | x | -13 | 21%
Cc1ccc(N2CC(C(=O)NCC3CCCO3)CC2=O)cc1Cl (stereo not drawn) | 1% | -3 | 3% | -10 | u
CN1CCN(c2nc(-c3cccnc3)nc3ccccc23)CC1 | u | 1 | -1% | -8 | -20%
CCOC(=O)N=Nc1c(O)n(Cc2ccccc2)c2ccccc12 | -8% | 29* | x | 46* | 20%
Cc1ccc(-n2c(CCC(=O)O)ccc2-c2cccs2)cc1 | 15% | 25* | 10% | 97* | x
O=C(NCC1(N2CCOCC2)CCCCC1)c1cccc(S(=O)(=O)N2CCc3ccccc3C2)c1 | 8.3µM* | -3 | -3% | -6 | u
O=C(NCCN1CCOCC1)c1ccc(N2CCCC2)c([N+](=O)[O-])c1 | 35% | -2 | x | 6 | 11%
O=C(O)c1ccc(N/N=C/c2c[nH]c3ccccc23)cc1 | 108% | 9 | 4% | 2 | u
CCN1CCN(C(=O)/C=C/c2ccc(C)o2)CC1 | 9% | 7 | -6% | -8 | -6%
COc1ccc(C(=O)C2CCCN(Cc3ccon3)C2)cc1OC (stereo not drawn) | 1% | 57* | 0% | 47 | u
CSc1ccc(C(=O)C2CCCN(Cc3cccc4nccnc34)C2)cc1 (stereo not drawn) | 10µM* | -3 | 3% | -17 | u
Cc1ccc(NC(=O)COC(=O)CCc2c[nH]c3ccccc23)c(C)c1 | -16% | x | x | x | -3%
Nc1nc2ccccc2n1C(=O)CCc1ccccc1 | 155% | 46* | -1% | 95* | x
COc1ccc(C(=O)Nc2ccc(-c3cn4ccsc4n3)cc2)cc1S(=O)(=O)N1CCOCC1 | u | -5 | -7% | 26 | 0.33µM*
COc1ccc(CCn2c(-c3ccccc3)nc3c(c(=O)c4ccccc4n3C)c2=O)cc1 | 0% | -2 | 13% | -12 | u
Cc1[nH]nc2ncc(C(=O)c3cc(F)ccc3O)cc12 | x | 1 | -5% | -10 | u
Nc1ccc2c(c1)COC2=O | 38% | 34* | x | 83* | u
O=C(Nc1cc(Br)ccc1O)c1cnn2c(C(F)F)cc(C3CC3)nc12 | 4.1µM* | -2 | -1% | -1 | -23%
SMILES | Pf growth 48h | Cycloheximide cs | NS1 inh | Shiga toxin inh | Pf growth 96h
O=C(/C=C/c1ccccc1)NC1CC2CCCC(C1)N2Cc1ccccc1 (stereo not drawn) | u | -2 | 4% | -8 | 2.3µM*
O=C(Cc1ccc(Cl)cc1)Nc1ccccc1Sc1ccccc1 | -18% | 6 | 2% | 8 | u
O=C(c1ccccc1Cc1ccccc1)N1CCN(S(=O)(=O)c2ccccc2F)CC1 | 12µM* | x | x | x | 13µM*
CCc1nc2ccc(Cc3ccc4nc(CC)[nH]c4c3)cc2[nH]1 | u | 21 | -1% | 43 | -18%
O=C(NCCc1ccccc1)C(c1ccc(F)cc1)N(C(=O)c1csnn1)C1CC1 (stereo not drawn) | -6% | 1 | 12% | 11 | 0%
Cc1cccc(C(=O)NC2CC3CCCC(C2)N3Cc2ccccc2)c1 (stereo not drawn) | -21% | -1 | -7% | -12 | u
CCO/N=C(\C)c1c(O)c(CC)c(-c2ccccc2)n(-c2ccccc2)c1=O | -1% | 2 | -2% | 13 | 1%
COc1cccc(-c2cc(C(=O)NC3CC3)c3ccccc3n2)c1 | u | 3 | -2% | -26 | 55%

Screening data (PubChem)
